In PubChem BioAssay AID1159580 (chemical genetic matrix, 2015):
Screen size: about 5,500 compounds; about 2,000 (36%) were called active. Another 18% or so got no clear call; they are omitted. Rule as the data show it: active = normalized growth mostly below about 0.91 (no sharp cut-off); inconclusive = no clear call, values can overlap the other calls; inactive = mostly above about 0.92. Some of the results follow.

Test: chemical genetic growth profiling, strain panel (AID 1159580);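 also: tested at 20 µM; growth read once vehicle control cultures reached saturation at 30 °C; 1 = growth at the plate median or of vehicle wells; lower values mean less growth of the strain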
Conditions: S. cerevisiae deletion strains, growth OD

Measured: normalized growth

O=S(=O)(c1cc(Cl)ccc1Cl)N1CCc2ccccc2C1
inactive: locus YAR019C, strain CDC15, hits give low values 0.98 | locus YBL105C, strain PKC1, hits give low values 0.977 | locus YBR135W, strain CKS1, hits give low values 0.971 | locus YBR136W, strain MEC1, hits give low values 0.983 | locus YBR160W, strain CDC28, hits give low values 0.982 | locus YDL017W, strain CDC7, hits give low values 0.982 | locus YDL028C, strain MPS1, hits give low values 0.976 | locus YDL101C, strain DUN1, hits give low values 0.981 | locus YDL108W, strain KIN28, hits give low values 0.98 | locus YDL132W, strain cdc53, hits give low values 0.973 | locus YDL214C, strain PRR2, hits give low values 1.02 | locus YDR052C, strain DBF4, hits give low values 0.983 | locus YDR054C, strain cdc34, hits give low values 0.977 | locus YDR226W, strain ADK1, hits give low values 0.978 | locus YDR477W, strain SNF1, hits give low values 1.02 | locus YER123W, strain YCK3, hits give low values 1 | locus YER133W, strain GLC7, hits give low values 1.02 | locus YFL009W, strain cdc4, hits give low values 0.967 | locus YFL029C, strain CAK1, hits give low values 0.978 | locus YFR003C, strain YPI1, hits give low values 0.981 | locus YFR019W, strain FAB1, hits give low values 0.99 | locus YFR028C, strain CDC14, hits give low values 0.981 | locus YGR040W, strain KSS1, hits give low values 1.03 | locus YGR052W, strain FMP48, hits give low values 1.06 | locus YGR092W, strain DBF2, hits give low values 0.994 | locus YHR030C, strain SLT2, hits give low values 0.951 | locus YHR079C, strain IRE1, hits give low values 0.987 | locus YHR082C, strain KSP1, hits give low values 1.15 | locus YHR205W, strain SCH9, hits give low values 0.912 | locus YIL147C, strain SLN1, hits give low values 0.975 | locus YJL095W, strain BCK1, hits give low values 0.96 | locus YJL128C, strain PBS2, hits give low values 0.925 | locus YJL157C, strain FAR1, hits give low values 1.01 | locus YJR016C, strain ILV3, hits give low values 0.985 | locus YJR066W, strain TOR1 (second series), hits give low values 1.02 | locus YJR066W, strain TOR1, hits give low values 1.11 | locus YKL048C, strain ELM1, hits give low values 1 | locus YKL067W, strain YNK1, hits give low values 1 | locus YKL101W, strain HSL1, hits give low values 0.994 | locus YKL193C, strain SDS22, hits give low values 0.971 | locus YKL203C, strain TOR2, hits give low values 1.08 | locus YLR113W, strain HOG1, hits give low values 0.953 | locus YLR133W, strain CKI1, hits give low values 1 | locus YLR403W, strain SFP1, hits give low values 0.964 | locus YML070W, strain DAK1, hits give low values 1.02 | locus YMR001C, strain CDC5, hits give low values 0.98 | locus YMR205C, strain PFK2 (second series), hits give low values 0.995 | locus YMR277W, strain FCP1, hits give low values 0.982 | locus YNL006W, strain LST8, hits give low values 0.984 | locus YNL020C, strain ARK1, hits give low values 1.01 | locus YNL161W, strain CBK1, hits give low values 0.981 | locus YNL183C, strain NPR1, hits give low values 1.14 | locus YNL207W, strain RIO2, hits give low values 0.98 | locus YNL222W, strain SSU72, hits give low values 0.983 | locus YNL307C, strain MCK1 (second series), hits give low values 0.999 | locus YOL078W, strain AVO1, hits give low values 0.975 | locus YOL136C, strain PFK27, hits give low values 1 | locus YOR061W, strain CKA2, hits give low values 0.99 | locus YOR119C, strain RIO1, hits give low values 1.08 | locus YOR231W, strain MKK1, hits give low values 1.06 | locus YOR329C, strain SCD5, hits give low values 0.985 | locus YPL031C, strain PHO85, hits give low values 1.01 | locus YPL153C, strain RAD53, hits give low values 1.01 | locus YPL204W, strain HRR25, hits give low values 1.02 | locus YPL209C, strain IPL1, hits give low values 0.979 | locus YPL256C, strain CLN2, hits give low values 0.987 | locus YPR025C, strain CCL1, hits give low values 0.977 | locus YPR106W, strain ISR1, hits give low values 0.986 | locus YPR111W, strain DBF20, hits give low values 0.978 | strain NNK1, hits give low values 0.983 | strain TSCII, hits give low values 0.985
